The values that follow come from PMC7862700, “An all-to-all approach to the identification of sequence-specific readers for epigenetic DNA modifications on cytosine”.

Common to all, as to assay: DAPPL (digital affinity profiling via proximity ligation, sequencing); 10 mM Tris-HCl pH 7.5, 50 mM NaCl, 1 mM DTT, 4% glycerol, room temperature, 30 min; GST-TFs on glutathione beads, 16-mer random dsDNA library, 0.1% formaldehyde crosslink after washing; high values mean tight binding
One test has as its target T1, FLI1 (Homo sapiens, UniProt Q01543 1-452).
T1 sequence: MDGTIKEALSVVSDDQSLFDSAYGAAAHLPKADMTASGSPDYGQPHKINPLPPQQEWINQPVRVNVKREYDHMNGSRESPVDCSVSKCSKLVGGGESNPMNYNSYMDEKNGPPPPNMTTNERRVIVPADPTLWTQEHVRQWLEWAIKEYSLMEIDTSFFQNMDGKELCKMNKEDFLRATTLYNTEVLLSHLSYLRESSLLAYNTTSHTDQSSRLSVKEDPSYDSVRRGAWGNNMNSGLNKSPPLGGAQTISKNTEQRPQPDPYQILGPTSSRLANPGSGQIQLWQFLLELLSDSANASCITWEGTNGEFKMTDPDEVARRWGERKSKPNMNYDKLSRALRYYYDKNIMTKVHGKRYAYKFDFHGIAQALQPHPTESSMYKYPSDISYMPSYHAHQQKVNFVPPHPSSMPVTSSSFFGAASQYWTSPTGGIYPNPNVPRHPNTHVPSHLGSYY
To be noted: protein: recombinant; tags: N-terminal GST; dsDNA, one strand shown. Summed up:
(§1)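 Sequencing on an Illumina NextSeq500 followed washing, crosslinking with 0.1% formaldehyde, proximity ligation (BsaI/T4 ligase, 1 h, 37 °C) and PCR amplification of pools that had been incubated for 30 min at room temperature with 200 nmole of a random double-stranded 16-mer DNA library in Tris/NaCl/DTT/glycerol buffer. Each pool held DNA-barcoded human transcription factors, expressed in yeast as GST fusions and captured on glutathione beads, plus a tag-only sample. Binding signal is a hexamer's read frequency for a factor divided by its frequency in the tag-only sample.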

Another test addresses T2, ELK1 (Homo sapiens, UniProt P19419 1-428).
T2 sequence: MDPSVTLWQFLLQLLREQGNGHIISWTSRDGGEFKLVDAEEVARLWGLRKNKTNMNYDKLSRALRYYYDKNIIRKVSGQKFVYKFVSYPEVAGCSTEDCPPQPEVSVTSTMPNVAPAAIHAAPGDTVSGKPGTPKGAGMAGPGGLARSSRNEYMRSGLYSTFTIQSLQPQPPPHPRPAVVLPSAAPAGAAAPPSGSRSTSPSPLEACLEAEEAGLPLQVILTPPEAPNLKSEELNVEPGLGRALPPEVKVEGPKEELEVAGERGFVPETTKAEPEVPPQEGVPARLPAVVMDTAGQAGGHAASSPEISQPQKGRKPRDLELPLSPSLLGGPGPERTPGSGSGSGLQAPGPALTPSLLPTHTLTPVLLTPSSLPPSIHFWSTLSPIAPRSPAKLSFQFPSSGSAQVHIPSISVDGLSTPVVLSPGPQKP
To be noted: protein: recombinant; tags: N-terminal GST; dsDNA, one strand shown. Summed up:
as §1

The target in the next test is T3, GABPA (Homo sapiens, UniProt Q06546 1-454).
T3 sequence: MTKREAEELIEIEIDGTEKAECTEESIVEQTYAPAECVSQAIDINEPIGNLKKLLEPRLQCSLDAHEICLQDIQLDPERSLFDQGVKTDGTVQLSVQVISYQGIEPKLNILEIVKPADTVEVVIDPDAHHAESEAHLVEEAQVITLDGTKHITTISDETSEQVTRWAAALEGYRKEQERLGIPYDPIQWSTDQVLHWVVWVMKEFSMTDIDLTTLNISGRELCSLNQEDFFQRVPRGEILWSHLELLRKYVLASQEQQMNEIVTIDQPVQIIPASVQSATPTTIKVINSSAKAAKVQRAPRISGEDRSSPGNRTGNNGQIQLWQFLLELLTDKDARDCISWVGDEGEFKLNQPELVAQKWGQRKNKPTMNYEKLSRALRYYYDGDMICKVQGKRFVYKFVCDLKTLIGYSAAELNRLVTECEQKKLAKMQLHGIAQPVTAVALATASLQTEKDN
To be noted: protein: recombinant; tags: N-terminal GST; dsDNA, one strand shown. In outline:
as §1

The target in a further test is T4, ERG (Homo sapiens, UniProt P11308 1-479).
T4 sequence: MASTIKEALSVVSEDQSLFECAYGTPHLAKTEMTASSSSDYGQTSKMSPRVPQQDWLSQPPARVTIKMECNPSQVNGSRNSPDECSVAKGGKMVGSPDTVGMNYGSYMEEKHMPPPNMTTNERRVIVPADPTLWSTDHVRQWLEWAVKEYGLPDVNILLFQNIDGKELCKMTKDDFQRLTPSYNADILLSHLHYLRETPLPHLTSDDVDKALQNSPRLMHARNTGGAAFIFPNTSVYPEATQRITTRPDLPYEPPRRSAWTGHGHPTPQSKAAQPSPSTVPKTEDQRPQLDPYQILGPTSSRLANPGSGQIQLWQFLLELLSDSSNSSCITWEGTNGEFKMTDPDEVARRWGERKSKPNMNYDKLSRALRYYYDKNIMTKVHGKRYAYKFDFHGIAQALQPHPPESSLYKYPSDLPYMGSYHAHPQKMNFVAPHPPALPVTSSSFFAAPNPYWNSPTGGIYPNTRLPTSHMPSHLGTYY
To be noted: protein: recombinant; tags: N-terminal GST; dsDNA, one strand shown. In outline:
as §1

The target of a further test is ELF1 (Homo sapiens, UniProt P32519 1-619). To be noted: protein: recombinant; tags: N-terminal GST; dsDNA, one strand shown. In outline: as §1
Sequence of ELF1 (P32519 whole entry): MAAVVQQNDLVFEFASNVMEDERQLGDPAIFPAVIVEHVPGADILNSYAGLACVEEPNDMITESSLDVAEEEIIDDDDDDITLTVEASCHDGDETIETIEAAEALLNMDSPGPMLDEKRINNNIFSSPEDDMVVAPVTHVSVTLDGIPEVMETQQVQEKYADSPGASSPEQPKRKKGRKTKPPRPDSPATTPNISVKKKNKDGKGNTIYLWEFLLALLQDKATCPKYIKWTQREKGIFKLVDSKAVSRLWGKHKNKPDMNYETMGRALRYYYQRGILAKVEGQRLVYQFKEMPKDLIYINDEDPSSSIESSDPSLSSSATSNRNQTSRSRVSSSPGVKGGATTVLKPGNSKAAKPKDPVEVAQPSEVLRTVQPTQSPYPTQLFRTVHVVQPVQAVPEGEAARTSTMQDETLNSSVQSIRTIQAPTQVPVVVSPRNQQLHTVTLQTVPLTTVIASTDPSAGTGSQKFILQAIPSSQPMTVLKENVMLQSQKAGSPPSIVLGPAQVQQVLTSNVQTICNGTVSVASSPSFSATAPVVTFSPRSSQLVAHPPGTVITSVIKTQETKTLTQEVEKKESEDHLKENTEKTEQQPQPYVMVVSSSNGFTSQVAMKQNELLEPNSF
Another test addresses T5, EHF (Homo sapiens, UniProt Q9NZC4 1-300).
T5 sequence: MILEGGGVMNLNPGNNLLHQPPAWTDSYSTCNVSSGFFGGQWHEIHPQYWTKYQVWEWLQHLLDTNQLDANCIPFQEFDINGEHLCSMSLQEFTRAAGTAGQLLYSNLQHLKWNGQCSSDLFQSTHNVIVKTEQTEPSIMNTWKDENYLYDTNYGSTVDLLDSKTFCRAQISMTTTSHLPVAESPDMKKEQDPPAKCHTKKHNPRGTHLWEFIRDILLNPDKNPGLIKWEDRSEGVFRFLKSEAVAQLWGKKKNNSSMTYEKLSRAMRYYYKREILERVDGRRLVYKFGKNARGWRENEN
To be noted: protein: recombinant; tags: N-terminal GST; dsDNA, one strand shown. Summed up: as §1

Another test has as its target SPIB (Homo sapiens, UniProt Q01892 1-262). To be noted: protein: recombinant; tags: N-terminal GST; dsDNA, one strand shown. Summed up: as §1
Another test deals with T6, FEV (Homo sapiens, UniProt Q99581 1-238).
T6 sequence: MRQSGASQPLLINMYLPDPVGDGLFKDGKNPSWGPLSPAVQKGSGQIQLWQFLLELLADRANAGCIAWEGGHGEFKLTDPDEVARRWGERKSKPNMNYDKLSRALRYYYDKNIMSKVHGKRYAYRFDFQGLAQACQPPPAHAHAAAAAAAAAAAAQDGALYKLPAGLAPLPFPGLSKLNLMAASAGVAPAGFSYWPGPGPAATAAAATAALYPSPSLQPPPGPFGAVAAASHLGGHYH
To be noted: protein: recombinant; tags: N-terminal GST; dsDNA, one strand shown. In outline: as §1

The next test deals with ETV5 (Homo sapiens, UniProt P41161 1-510). To be noted: protein: recombinant; tags: N-terminal GST; dsDNA, one strand shown. In outline: as §1
Sequence of ETV5 (P41161 whole entry): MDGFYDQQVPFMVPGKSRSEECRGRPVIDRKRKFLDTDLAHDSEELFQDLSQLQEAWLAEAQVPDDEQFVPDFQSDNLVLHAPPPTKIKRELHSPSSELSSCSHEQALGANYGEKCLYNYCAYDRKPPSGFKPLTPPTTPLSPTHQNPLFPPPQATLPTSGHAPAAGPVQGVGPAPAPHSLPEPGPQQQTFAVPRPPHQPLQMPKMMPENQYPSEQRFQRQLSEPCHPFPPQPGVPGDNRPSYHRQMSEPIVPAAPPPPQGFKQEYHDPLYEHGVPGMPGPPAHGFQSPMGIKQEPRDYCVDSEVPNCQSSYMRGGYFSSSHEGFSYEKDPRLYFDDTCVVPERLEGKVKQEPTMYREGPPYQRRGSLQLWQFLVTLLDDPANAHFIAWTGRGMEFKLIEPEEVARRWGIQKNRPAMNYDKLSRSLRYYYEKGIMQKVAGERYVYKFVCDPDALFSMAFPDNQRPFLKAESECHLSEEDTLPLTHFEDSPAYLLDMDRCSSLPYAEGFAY
The next test concerns the target HSF1 (Homo sapiens, UniProt Q00613 1-529). To be noted: protein: recombinant; tags: N-terminal GST; chain copies: 3; dsDNA, one strand shown. In outline:
as §1

The target in the next test is T7, SPIC (Homo sapiens, UniProt Q8N5J4 1-248).
T7 sequence: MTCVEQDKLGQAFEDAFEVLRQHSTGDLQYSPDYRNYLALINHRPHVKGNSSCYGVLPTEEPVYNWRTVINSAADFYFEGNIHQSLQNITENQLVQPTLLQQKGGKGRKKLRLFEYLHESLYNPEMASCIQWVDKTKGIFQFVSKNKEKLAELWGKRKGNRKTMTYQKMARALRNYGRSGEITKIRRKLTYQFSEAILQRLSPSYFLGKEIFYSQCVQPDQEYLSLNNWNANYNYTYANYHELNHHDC
To be noted: protein: recombinant; tags: N-terminal GST; dsDNA, one strand shown. Summed up:
as §1

For another test, the target named is ELF4 (Homo sapiens, UniProt Q99607 1-663). To be noted: protein: recombinant; tags: N-terminal GST; dsDNA, one strand shown. Summed up:
as §1

For a further test, the target named is T8, ELK4 (Homo sapiens, UniProt P28324-2 1-405).
T8 sequence: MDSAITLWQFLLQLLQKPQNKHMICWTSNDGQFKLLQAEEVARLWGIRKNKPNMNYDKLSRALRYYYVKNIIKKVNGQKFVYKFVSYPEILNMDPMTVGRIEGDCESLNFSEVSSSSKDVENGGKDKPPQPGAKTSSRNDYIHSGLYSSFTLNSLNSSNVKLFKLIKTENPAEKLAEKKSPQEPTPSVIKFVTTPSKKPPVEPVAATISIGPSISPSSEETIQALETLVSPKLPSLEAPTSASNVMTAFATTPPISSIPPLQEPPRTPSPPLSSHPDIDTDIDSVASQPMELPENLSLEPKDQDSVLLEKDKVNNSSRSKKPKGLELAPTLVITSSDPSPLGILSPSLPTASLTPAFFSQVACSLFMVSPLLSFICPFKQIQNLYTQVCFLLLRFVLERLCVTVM
To be noted: protein: recombinant; tags: N-terminal GST; dsDNA, one strand shown. Summed up: as §1

The next test has as its target T9, ETV2 (Homo sapiens, UniProt O00321 1-342).
T9 sequence: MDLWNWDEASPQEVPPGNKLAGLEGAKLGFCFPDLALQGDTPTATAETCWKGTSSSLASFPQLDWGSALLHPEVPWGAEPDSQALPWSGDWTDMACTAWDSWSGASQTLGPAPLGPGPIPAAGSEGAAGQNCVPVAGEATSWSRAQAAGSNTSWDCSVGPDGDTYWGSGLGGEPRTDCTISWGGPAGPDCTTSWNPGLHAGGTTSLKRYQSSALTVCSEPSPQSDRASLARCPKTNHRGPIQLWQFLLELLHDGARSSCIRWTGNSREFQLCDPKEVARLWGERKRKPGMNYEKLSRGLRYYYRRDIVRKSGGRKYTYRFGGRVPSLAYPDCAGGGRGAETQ
To be noted: protein: recombinant; tags: N-terminal GST; dsDNA, one strand shown. In outline: as §1

Another test has as its target T10, ELF3 (Homo sapiens, UniProt P78545 1-371).
T10 sequence: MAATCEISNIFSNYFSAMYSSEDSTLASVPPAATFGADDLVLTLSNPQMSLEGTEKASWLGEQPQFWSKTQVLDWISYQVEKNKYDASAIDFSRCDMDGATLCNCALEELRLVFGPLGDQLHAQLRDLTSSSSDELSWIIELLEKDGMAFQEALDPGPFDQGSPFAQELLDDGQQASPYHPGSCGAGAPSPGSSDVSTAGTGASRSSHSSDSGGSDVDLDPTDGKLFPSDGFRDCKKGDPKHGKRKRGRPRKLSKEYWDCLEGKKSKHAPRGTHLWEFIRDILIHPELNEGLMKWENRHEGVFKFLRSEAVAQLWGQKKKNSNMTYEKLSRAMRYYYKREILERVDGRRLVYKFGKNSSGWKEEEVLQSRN
To be noted: protein: recombinant; tags: N-terminal GST; dsDNA, one strand shown. Summed up: as §1

In the next test the target is ETV1 (Homo sapiens, UniProt P50549 1-477). To be noted: protein: recombinant; tags: N-terminal GST; dsDNA, one strand shown. Summed up:
as §1

Sequence of SPIB (Q01892 whole entry): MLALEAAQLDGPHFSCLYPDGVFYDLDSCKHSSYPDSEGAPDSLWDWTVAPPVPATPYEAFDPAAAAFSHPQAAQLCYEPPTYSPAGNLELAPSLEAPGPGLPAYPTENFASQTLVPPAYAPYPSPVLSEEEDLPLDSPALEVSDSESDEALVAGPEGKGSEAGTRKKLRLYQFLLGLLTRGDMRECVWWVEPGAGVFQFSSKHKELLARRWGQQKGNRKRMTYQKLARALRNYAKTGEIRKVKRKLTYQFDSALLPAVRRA
Sequence of ETV1 (P50549 whole entry): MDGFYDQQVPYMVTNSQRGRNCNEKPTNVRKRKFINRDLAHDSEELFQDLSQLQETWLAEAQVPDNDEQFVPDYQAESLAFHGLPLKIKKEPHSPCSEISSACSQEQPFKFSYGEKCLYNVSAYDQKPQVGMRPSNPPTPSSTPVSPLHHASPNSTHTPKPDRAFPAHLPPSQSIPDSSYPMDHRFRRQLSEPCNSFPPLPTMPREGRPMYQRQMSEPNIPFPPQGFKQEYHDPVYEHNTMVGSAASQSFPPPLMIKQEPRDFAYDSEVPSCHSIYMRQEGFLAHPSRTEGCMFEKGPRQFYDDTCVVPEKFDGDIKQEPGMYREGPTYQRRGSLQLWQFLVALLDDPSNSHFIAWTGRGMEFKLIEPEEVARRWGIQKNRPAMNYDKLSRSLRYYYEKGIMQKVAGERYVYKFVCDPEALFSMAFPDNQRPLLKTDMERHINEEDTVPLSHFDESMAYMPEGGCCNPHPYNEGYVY
Sequence of HSF1 (Q00613 whole entry): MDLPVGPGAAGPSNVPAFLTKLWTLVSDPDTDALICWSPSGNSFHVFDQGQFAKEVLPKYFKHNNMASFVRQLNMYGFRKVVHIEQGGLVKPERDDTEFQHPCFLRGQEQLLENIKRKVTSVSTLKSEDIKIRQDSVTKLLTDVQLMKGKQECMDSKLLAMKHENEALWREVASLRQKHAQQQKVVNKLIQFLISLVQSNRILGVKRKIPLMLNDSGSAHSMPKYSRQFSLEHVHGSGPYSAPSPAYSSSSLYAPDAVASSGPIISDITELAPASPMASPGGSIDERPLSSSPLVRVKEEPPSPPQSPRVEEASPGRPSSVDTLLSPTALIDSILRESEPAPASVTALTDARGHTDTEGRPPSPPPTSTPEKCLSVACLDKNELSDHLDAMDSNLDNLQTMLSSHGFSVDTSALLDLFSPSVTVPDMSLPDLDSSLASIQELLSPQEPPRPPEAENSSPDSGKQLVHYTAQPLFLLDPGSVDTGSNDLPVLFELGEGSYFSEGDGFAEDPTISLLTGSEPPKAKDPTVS
Sequence of ELF4 (Q99607 whole entry): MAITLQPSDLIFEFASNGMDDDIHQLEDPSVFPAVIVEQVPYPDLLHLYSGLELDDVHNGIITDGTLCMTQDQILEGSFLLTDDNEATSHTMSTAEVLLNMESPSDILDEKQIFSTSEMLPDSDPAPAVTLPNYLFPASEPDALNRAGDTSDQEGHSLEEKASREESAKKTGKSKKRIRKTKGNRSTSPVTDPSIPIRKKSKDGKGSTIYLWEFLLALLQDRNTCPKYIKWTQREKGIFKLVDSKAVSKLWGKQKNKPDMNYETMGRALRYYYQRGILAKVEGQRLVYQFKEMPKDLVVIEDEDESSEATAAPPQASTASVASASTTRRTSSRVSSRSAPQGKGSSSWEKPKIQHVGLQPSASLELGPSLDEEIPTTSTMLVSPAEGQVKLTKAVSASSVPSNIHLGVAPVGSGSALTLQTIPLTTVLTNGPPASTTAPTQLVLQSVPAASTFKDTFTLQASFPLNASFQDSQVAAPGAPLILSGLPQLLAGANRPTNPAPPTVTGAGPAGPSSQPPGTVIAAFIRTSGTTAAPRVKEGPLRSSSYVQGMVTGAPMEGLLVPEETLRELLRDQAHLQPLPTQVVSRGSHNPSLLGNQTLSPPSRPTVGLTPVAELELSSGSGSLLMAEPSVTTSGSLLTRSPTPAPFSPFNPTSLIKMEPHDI

Turning to AAGCAA, the binding signal was 1.03 fold enrichment (6-mer frequency, TF over GST control) in the test with FLI1; 1.08 fold enrichment (6-mer frequency, TF over GST control) in the test with ELK1; 1.07 fold enrichment (6-mer frequency, TF over GST control) with GABPA; 1.02 fold enrichment (6-mer frequency, TF over GST control) in the test with ERG; 1.06 fold enrichment (6-mer frequency, TF over GST control) in the test with ELF1; 1.02 fold enrichment (6-mer frequency, TF over GST control) with EHF. Besides, the binding signal with SPIB was 1.02 fold enrichment (6-mer frequency, TF over GST control); in the test with FEV it was 1.05 fold enrichment (6-mer frequency, TF over GST control); with ETV5 it was 1.11 fold enrichment (6-mer frequency, TF over GST control); with HSF1, 1.04 fold enrichment (6-mer frequency, TF over GST control); in the test with SPIC, 1.03 fold enrichment (6-mer frequency, TF over GST control); with ELF4, 1.06 fold enrichment (6-mer frequency, TF over GST control). Further, the binding signal with ELK4 was 1.08 fold enrichment (6-mer frequency, TF over GST control); with ETV2, 1.01 fold enrichment (6-mer frequency, TF over GST control); with ELF3 it was 1.09 fold enrichment (6-mer frequency, TF over GST control); with ETV1 it was 1.08 fold enrichment (6-mer frequency, TF over GST control).
